In ChEMBL document CHEMBL4513216, “Probing the Open Global Health Chemical Diversity Library for Multistage-Active Starting Points for Next-Generation Antimalarials” (ACS Infect Dis, 2020):
The campaign covered roughly 68,000 compounds. About 2,700 (4%) showed an effect of 50% or more. Many of the other results were omitted from the sample, so strong results are more common in it than they were.

These compounds were tested on Plasmodium berghei (assay: Screen against P. berghei liver stage (PbLuc), transformed with Luciferase, at 2uM). Conditions: tested at 2 uM.
Assay type: functional, HepG2

Row | Compound | INHIBITION [%]
1 | O=C(c1cnccn1)N1C[C@@H]2CN(Cc3cccnc3)CCO[C@@H]2C1 | 0.54
2 | Cc1nc(CO[C@H]2CN(C(=O)c3cccn3C)[C@@H]3COC[C@H]23)cs1 | 36.75
3 | Cc1cc(CCC(=O)N2CCOCC2)ccc1Br | 33.64
4 | Cc1nc(C2CCCN2CC(=O)NCCOc2ccc(F)cc2)no1 (centres undefined) | 20.57
5 | NS(=O)(=O)c1cnn(CC(=O)Nc2c(Cl)cccc2Cl)c1 | 68.04
6 | NCCNS(=O)(=O)Cc1ccc(Br)cc1 | 50.59
7 | Cc1cc(C(=O)N2CC[C@H]3C[C@H](c4ccncn4)O[C@@H]3C2)c(C)[nH]1 | -16.33
8 | NCCc1cccc(CN2CCN(c3cccc(Cl)c3)C(=O)C2)c1 | 31.35
9 | CN(Cc1ccc(C(=O)Nc2sccc2C#N)cc1)Cc1ccno1 | 26.74
10 | O=C(c1ccoc1)N1C[C@H]2CC[C@@]3(N=C(c4ccccc4)NC3=O)[C@H]2C1 | -1.45
11 | COc1ccc(C[C@H]2CN(C(=O)c3cscn3)CC[C@@H]2OC)cc1 | -6.39
12 | CCN(CC1CCOC1)C(=O)c1cccnc1N1CCOCC1 (centres undefined) | 53.03
13 | Cc1ccc(C(=O)O)cc1S(=O)(=O)N(CC(C)O)c1ccccc1 (centres undefined) | 11.33
14 | Cc1cccc(O[C@H]2COCCN(Cc3sc(C)nc3C)C2)n1 | 17.64
15 | Cc1ccc(C(=O)N2CCC3(CC2)CN(c2ccccn2)CCO3)cc1 | 56.71
16 | Cn1nnc2cc(C(=O)NS(=O)(=O)c3cccc(C#N)c3)ccc21 | -40.9
17 | Cc1ccc(NC(C)(C)c2nnnn2-c2ccc(Cl)cc2)c(C)c1 | -0.62
18 | CCOc1ccc(N(CC(=O)c2ccccc2)C2=NCCCCC2)cc1 | 20.74
19 | Cc1nn(C)cc1CN1C[C@H]2CC[C@@H](C1)N(Cc1c(C)noc1C)C2=O | 35.46
20 | CCNC(=O)N(C)C(c1ccccc1)c1ccccn1 (centres undefined) | -18.26
21 | CC(C)c1nn(C)c(N2CCOCC2)c1CNC(C)c1ccco1 (centres undefined) | 53.98
22 | CC(C)N(C)Cc1cncc2c1CCN(Cc1ccoc1)C2 | 1.81
23 | Cc1ccc(C2c3c(n[nH]c3C)N=C3COC(=O)C32)cc1C (centres undefined) | 28.23
24 | CC(=O)Nc1nc(C2CCN(C(=O)C3CCC3)CC2)cs1 | -49.56
25 | O=C1NCCN2CCN(C(=O)NCCc3ccccc3)CC12 (centres undefined) | 33.48
26 | Cn1cc(C2COC3(CCN(C(=O)c4ccsc4)CC3)C2)cn1 (centres undefined) | -0.38
27 | C[S+]([O-])CCNC(=O)Nc1cc(F)ccc1-n1cccn1 (centres undefined) | 58.14

Row | Compound | INHIBITION [%]
28 | CCC1CN(C(=O)c2csc3nc(-c4ccc(Cl)cc4)cn23)CCN1 (centres undefined) | 22.83
29 | Cc1ccc(NCCCNc2nccc(-c3cn(C)nc3C)n2)nc1 | 37.5
30 | Cc1cnn(CCNCc2nc(-c3ccccn3)no2)c1 | 13.36
31 | COC(=O)c1ccc(S(=O)(=O)N(C)CC(N)=O)c(Cl)c1 | -3.54
32 | CCOC(=O)NCC(=O)Nc1nc2ccccc2n1C(C)(C)C | 30.23
33 | COCC(=O)N1CCCC1c1cccc(Nc2ncc(C)s2)n1 (centres undefined) | 44.48
34 | CC(C)N1CCO[C@@H]2CN(C(=O)Cc3cccs3)CC[C@@H]2C1 | -7.26
35 | COc1ccnc(N(C)Cc2csc(C)n2)n1 | -21.99
36 | c1ccc(CN2CCC(CNc3ncnc4c3CCNCC4)CC2)cc1 | 70.58
37 | CCn1nc(C)c(CNC(=O)NCC(C)(O)c2ccc(C)o2)c1C (centres undefined) | -109.32
38 | Cc1ccc(C2COCCN2C(=O)c2ccc(F)c(F)c2)o1 (centres undefined) | 70.24
39 | Cc1ccc(-c2nc(C3CCN(C(=O)c4ccnn4C)CC3)no2)cn1 | 10.65
40 | COc1ccc(-n2cc3nc(N4CCCC4)[nH]cc-3c2=O)cc1Cl | 26.03
41 | O=C1CCCN1Cc1nnc2n1CCN(Cc1ccoc1)CC2 | -11.91
42 | Cc1nc(CSCCC(=O)Nc2cccc(N3CCNC3=O)c2)cs1 | 54.82
43 | Cc1ccc(S(=O)(=O)Nc2ccc(-n3cccc3C(=O)O)c(C)c2)s1 | -1.14
44 | Cc1cc(CN2C[C@@H]3CN(C(=O)c4cccn4C)CCO[C@@H]3C2)no1 | 9.45
45 | Cc1cc(C(=O)N(C)CC(F)(F)C(F)(F)F)ccc1-n1cncn1 | 49.78
46 | Cc1nc(CN(C)c2nccc(C(F)(F)F)n2)cs1 | 60.13
47 | Cc1cc(CN2C[C@@H]3CN(C(=O)c4ccsc4)CCO[C@@H]3C2)no1 | -89.19
48 | CC(NCc1nnc2n1CCCC2)c1nc(-c2cccs2)no1 (centres undefined) | 26.14
49 | OCCOc1cc(F)ccc1NCc1cccc(F)c1F | -19.62
50 | CCOC(C)C(=O)NS(=O)(=O)c1cccc2cc(C)cnc12 (centres undefined) | 9.27
51 | Cc1noc2ncc(C(=O)N3CCCC3c3ccsc3)cc12 (centres undefined) | 60.09
52 | Cc1cccc(N2CCC3(CCCN3Cc3c(C)nn(C)c3C)CC2)n1 | -28.5
53 | CC1(C)CN(C(=O)c2occc2COc2cccc(C#N)c2)CCO1 | -0.41
54 | Cc1nc(C)n(CC2CN(Cc3ccccc3OC(C)C)CCO2)n1 (centres undefined) | -3.06
